From publication PMC13494018

B1: d1r12_design_ppi_87_dldesign_0_cycle1_af2pred (protein)
chain: GAALEEAERLMEEAEAALAQAEATGDQRLLGAAMAAAERAVELATREASPEEAAEVERRAAELFARAAEVSQRIAAALLARAAAQA
B2: d2r2_design_ppi_429_dldesign_0_cycle1_af2pred (protein)
chain: AAAEALRRALGAVLVAAHEAANRAAAERGLAAAEEVLAAGRAAGHALAARHPGAALARRAVDSQVAASAHVARHIAARAAALR
B3: d2r6_design_ppi_493_dldesign_0_cycle1_af2pred (protein)
chain: SATEAQVAAVKAKIDAATQAALNAHAARLTAAGIQAVIQTAYDASKAAGAEVKAGGDPEKAAAAAIKAVNDTAEAAAA
B4: d1r12_design_ppi_387_dldesign_0_cycle1_af2pred (protein)
chain: MEAARAAFERRKAALEADRAEAEALLADPATAAEGRALLAALAVRAKAYGKLFAAHDPELGAELTALGEEAAALA
B5: d1r11_design_ppi_982_dldesign_0_cycle1_af2pred (protein)
chain: AAAARAQAAQVVADSARAAAKEAEAKAKEAEAKDPAYGKELKANAEKLKAAAEAAEADPAALPEAVKTLIEQTSNMRALEAKLAA
B6: d2r6_design_ppi_69_dldesign_0_cycle0_af2pred (protein)
chain: ALEELRRRASELWRALSPEARQAAARAVNARVAGDEAAAEAILAEQEARDPEQGALARAAADAALAAIDLANAQAAAAARAAAAAA
B7: d1r11_design_ppi_712_dldesign_0_cycle0_af2pred (protein)
chain: MTPEEKAARLAAAADAYIKMAKAALAAGKLEEAKEFAEAALKAAKEAEKLDPELGAKKAAEAKAVKAEIDAA
B8: d2r7_design_ppi_460_dldesign_0_cycle1_af2pred (protein)
chain: AAALAAARAAAAAAAAEAVARAAAEGPGLGLLMANEAARLLREAAAGDAAEVRAAAARLLAFAEQAIAAARANRAQAAAAR
B9: d1r12_design_ppi_293_dldesign_0_cycle1_af2pred (protein)
chain: AAAAEAARKAALAAAADAHAAGAQAALRAARQAAERGDPEAARTFMDLALTSAQQARDLYDEAGFPEKGKAVYEATRAAVAEVEALL
B10: d1r12_design_ppi_822_dldesign_0_cycle1_af2pred (protein)
chain: AAAARAAEAAALAAAVTAAAAAVAAAVAAGTPDEGRAAARAFGRAALGAAARLPEVAPAVDAAADVVSDAYVAAVAAR
B11: d2r6_design_ppi_32_dldesign_0_cycle1_af2pred (protein)
chain: MKEELKKALKNAEDAAATAKQVAASDPEAKAKVEELEKEARKLAKEGLEGTEEKAEEALKRVGELTREILRIASQQFAKQQA
B12: d2r6_design_ppi_69_dldesign_0_cycle1_af2pred (protein)
chain: GLEAAQAEASRLWRQLTPEGRAAAARAVNARVAGDTAAAAAILAAAKAADPAQGALAEAAAEALLRAIDLANAQAAAEAAARAAAA
B13: d1r12_design_ppi_352_dldesign_0_cycle0_af2pred (protein)
chain: SRARANYAQLVAESAEGGAKAAEAKAKAAKAAGDEATAKKYEEAAELYREGAALAKAGDIAGAVAKINEAAALLAA
B14: d1r12_design_ppi_408_dldesign_0_cycle0_af2pred (protein)
chain: SLELAEAAHAAGRAAAADPARAAEAGALLKDMIAYALAASAAYREAEALRAAGGDQAAIDAAEAEAKAYEAKSKEKAAELKALAAAAA
B15: d1r11_design_ppi_627_dldesign_0_cycle1_af2pred (protein)
chain: AEEVAARAAELTRTVHHGSPEEATAAARELTALVAAASPEAAAAGRRAIAETNKALLAETAAARAAAAAAAAAAAAAAAAAAA
B16: d1r12_design_ppi_474_dldesign_0_cycle0_af2pred (protein)
chain: KEELKKEIKKLAKKAKEHAEEAKRTAGDLGAMARHTTEAAAAAEKAQALAAKSGDEEAKKLAKEAKEAAAEATEHLVEAARAAA
B17: d1r12_design_ppi_352_dldesign_0_cycle1_af2pred (protein)
chain: SAARARYAALVAESAEVGAATYDAAAKAAEAAGDAATAAKYKEAAALYKAGADAAKAGDIAAAVAKINAAAALVAA
B18: d2r6_design_ppi_165_dldesign_0_cycle0_af2pred (protein)
chain: MEVVEKVAELARKAAEAVERNLGEGFALAIQAADLAAEHEEVAEEAAEAAEEVLRKRAEEHPEHRERLLRLAEDFRSAVAHLLAQKA
B19: d2r6_design_ppi_95_dldesign_0_cycle1_af2pred (protein)
chain: AEAQAQAKAIVQQGYQDARALIDKYGLPVAAKVKVFNLVSAGAIIAEQGGTVEEVAAAVEAALAAAKAAAA
B20: d1r12_design_ppi_675_dldesign_0_cycle0_af2pred (protein)
chain: DEARRAGALAFAEQLRASFAATRAAAAALPRASAAAALAGIAASAKQLGAVVPEAAELAAEAAAAAAAVAA
B21: d2r6_design_ppi_333_dldesign_0_cycle0_af2pred (protein)
chain: MEEEGKKKAEEALKKAEESLKLAKSGKKLKEAEKKFAEALSLMEEAKPYLNKNPEVNKKLSKKLGEAAKALIAAKA
B22: d2r6_design_ppi_176_dldesign_0_cycle1_af2pred (protein)
chain: ALREEVEKKMGEVLDLLKELQEKKKKGELTPEQIELMQQSMRELAKAAGYLASGDKVEEAKKEAEKALELAKKALEE
B23: d2r7_design_ppi_31_dldesign_0_cycle1_af2pred (protein)
chain: AEAEALEAGAQVLSIVTATRAQTVAAFAQDPALGRQMYRQLQAAVRLAETTAKAYPAVAAELLAAAAAARAEAQAAL
B24: d1r12_design_ppi_102_dldesign_0_cycle0_af2pred (protein)
chain: AAAEAAARLAEAEALLAKAKEHAKKAKEAAKAGDLAAANQHATAASAAALAIKELGAPADIQAAADAAVAEAMDAVVAAAKAR
B25: d2r6_design_ppi_356_dldesign_0_cycle0_af2pred (protein)
chain: SEEELEKTRASLEQLKGLAEWQAAQHPEQAPLYAEAARLAEEGMKATVEEARQLGAQASALLGRAVGAAAA
B26: d2r6_design_ppi_231_dldesign_0_cycle1_af2pred (protein)
chain: AAAAEAAAAADERIATGAAAVAAMARVGARRGVEAARRLGERMLEAVTRAMAAEDPAAGARAREVGTAVFEAEIAAAAAAAAA
B27: d1r12_design_ppi_153_dldesign_0_cycle1_af2pred (protein)
chain: AAAHEAFVAEVTAVADAAADAASAAWLAGQTAGPEWRAVADRLVALAREALRAAADPARAPEARRAAAEAAALAAEAAALVAAA
B28: d2r7_design_ppi_218_dldesign_0_cycle0_af2pred (protein)
chain: SAAEAEAKRYINHAETTLATAKQLAERSTPEQAARYYRAAGEIAWKDYEKAGEALSPEEGEKMRKKGKEVKEELEKKAKELEEK
B29: d2r2_design_ppi_370_dldesign_0_cycle1_af2pred (protein)
chain: RVISPAEIVELHTAANAALREALEGDPEAGLARLRAVADRAAALSPALGAALRAEAEGARAALAAAAAAAAA
B30: d1r12_design_ppi_408_dldesign_0_cycle1_af2pred (protein)
chain: MEALAQAGHAANQAAAADPAQAPRAAALLREMIAHARAASAAWLEAQALEAAGGDPAAVAAARAAAAEHQAKAEALAAELKALAEAAA
B31: d2r4_design_ppi_198_dldesign_0_cycle1_af2pred (protein)
chain: AASAAMRAFTAAYGAANAAVARLYAADPAAGAAAARALQAALDEALALGAATGVAGIEEGAAALAAAAAALAAEAAALAAA
B32: d1r11_design_ppi_460_dldesign_0_cycle1_af2pred (protein)
chain: AAEEALKRAEELAKEVIELAEKVPEAAALGKKVREALEAARHGAESLMRAAARSTPEAAAVMNESAIAMNEAAIKLAEELRKEIEKIA
B33: d2r2_design_ppi_470_dldesign_0_cycle1_af2pred (protein)
chain: AAARARAYVALWQAANRAFAAAFATGSDAALAAARAAAAAAGAVLPGGRDAFLATVDSQAAALRAARAAAAAAAAA
B34: d2r3_design_ppi_395_dldesign_0_cycle1_af2pred (protein)
chain: SREALRQAGQLAVQAQTLANRGLALLLADPAAAPEAQALLDQAAALGEQAPVAAPVAETGRAQFAALAARL
B35: d1r11_design_ppi_712_dldesign_0_cycle1_af2pred (protein)
chain: MTPAQQAAQLANQANSYITMAKAALAAGDLETAKEFAELAIEYATQAQKLDPALGTAVKAEAEAVLAQVNAA
B36: d2r7_design_ppi_474_dldesign_0_cycle1_af2pred (protein)
chain: MASLEAGYQQFLDSIAALPLDRADAQLAAQAARHRELAARYAAAAEAAADPAVAARLRARARDHEAAAAAVEAIRAEVTARAAARA
B37: d1r11_design_ppi_865_dldesign_0_cycle0_af2pred (protein)
chain: DAELKAQAAKIAKEAIEKAKKAKDKNEVWRYASQGLAQLTRIAAAGSPEVKAFAAEQAKKLTEEAEKIVAAL
B38: d1r11_design_ppi_369_dldesign_0_cycle0_af2pred (protein)
chain: MQERLDAYNAEAGAALEAAAASTDGARRLALMRKAAGLGLAAAGYAAGPEAGEAAEKQAEARFAAADAALA

The binders below were run against CD276, Q5ZPR3.
CD276, Q5ZPR3, sequence (Q5ZPR3 whole entry): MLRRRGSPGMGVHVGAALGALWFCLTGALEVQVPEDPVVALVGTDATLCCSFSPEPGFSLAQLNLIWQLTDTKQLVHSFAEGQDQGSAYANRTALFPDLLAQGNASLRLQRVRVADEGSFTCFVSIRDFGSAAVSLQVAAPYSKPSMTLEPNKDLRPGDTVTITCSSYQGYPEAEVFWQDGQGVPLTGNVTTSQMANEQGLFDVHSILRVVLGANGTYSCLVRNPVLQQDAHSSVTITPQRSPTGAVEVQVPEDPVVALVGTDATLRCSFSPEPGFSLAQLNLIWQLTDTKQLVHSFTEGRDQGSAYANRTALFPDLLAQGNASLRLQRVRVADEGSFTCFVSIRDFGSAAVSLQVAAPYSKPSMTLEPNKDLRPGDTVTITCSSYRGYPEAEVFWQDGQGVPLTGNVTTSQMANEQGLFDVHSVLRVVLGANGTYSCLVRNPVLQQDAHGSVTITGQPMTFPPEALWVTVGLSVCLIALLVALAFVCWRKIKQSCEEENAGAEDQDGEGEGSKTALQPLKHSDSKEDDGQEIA

Binding in a display sort, inactive:
B1 not found, B2 not found, B3 not found, B4 not found, B5 not found, B6 not found, B7 not found, B8 not found, B9 not found, B10 not found, B11 not found, B12 not found, B13 not found, B14 not found, B15 not found, B16 not found, B17 not found, B18 not found, B19 not found, B20 not found, B21 not found, B22 not found, B23 not found, B24 not found, B25 not found, B26 not found, B27 not found, B28 not found, B29 not found, B30 not found, B31 not found, B32 not found, B33 not found, B34 not found, B35 not found, B36 not found, B37 not found, B38 not found
